ChEMBL document CHEMBL1157539, “Thousands of chemical starting points for antimalarial lead identification” (Nature, 2010)

Assays:
Assay type in all cases: functional
[1] = system: Plasmodium falciparum; assay: GSK_TCMDC: Inhibition of Plasmodium falciparum 3D7 in whole red blood cells, using parasite LDH activity as an index of growth. Test compounds present at 2uM
[2] = system: Plasmodium falciparum; assay: GSK_TCMDC: Inhibition of Plasmodium falciparum Dd2 in whole red blood cells, using parasite LDH activity as an index of growth. Test compounds present at 2uM
[3] = system: HepG2; assay: GSK_TCMDC: Percent inhibition of human HepG2 cell line. Test compounds present at 10uM.

| SMILES | Inhibition [1] | Inhibition [2] | Inhibition [3] |
| --- | --- | --- | --- |
| CCN(C1CCCCC1)S(=O)(=O)c1ccc(OC)c(N2CCN(C(=O)C(Cl)(Cl)Cl)CC2)c1 | 100% | 85% | 0% |
| COc1cc2nc(N3CCC(CNC(=O)c4ccc(-c5ccc(C(=O)N(C)C)cc5C)cc4)CC3)nc(N3CCN(C)CC3)c2cc1OC | 88% | 84% | 26% |
| O=C(Cc1cn(-c2ccccc2)nc1-c1ccc(Cl)cc1)Nc1nccs1 | 88% | 8% | 9% |
| COc1ccc(-c2cccc(NC(=O)c3ccc(Cl)cc3)c2)cc1CN1CCCN(C)CC1.O=C(O)C(F)(F)F | 100% | 95% | 29% |
| COc1ccc2ncc(C#N)c(CCN3C[C@H](CNCc4ccccc4)[C@H](O)C3)c2n1.Cl | 91% | 24% | 3% |
| CCc1ccccc1NC(=O)CN1CCN(c2ncnc3scc(-c4ccc(F)cc4)c23)CC1 | 83% | 62% | 6% |
| Nc1nc(N)c2c(ccc3c2ccn3Cc2cc3c(cc2Cl)OCO3)n1 | 95% | 94% | 58% |
| Cc1ccccc1C1CCN(C2CCC(NC(=O)/C=C/c3cccc(Cl)c3)CC2)CC1 (configuration not stated) | 98% | 34% | 70% |
| CCN1CCN(Cc2c(O)ccc3c(=O)c(Oc4cc(C)cc(C)c4)c(C(F)(F)F)oc23)CC1 | 96% | 90% | 6% |
| Cc1cc(NC2CCN(CC3CCCCC3)C2)nc(Nc2ccc(Br)cc2)n1 (configuration not stated) | 100% | 83% | 22% |
| CCN(CC)C(=O)C1CCN(C(C(=O)N2CCN(CC(=O)N3CCCC3)CC2)c2cc3ccccc3o2)CC1 (configuration not stated) | 98% | 4% | 0% |
| COc1ccc2[nH]ccc(=NN=Cc3ccc(N(C)C)cc3)c2c1 | 100% | 95% | 4% |
| CN(c1ccc(C(=O)N[C@@H](CCC(=O)O)C(=O)O)cc1)S(=O)(=O)c1ccc2nc(N)[nH]c(=O)c2c1 | 97% | 3% | 16% |
| Cc1[nH]c(C)c(-c2ccc(-c3ccc(OC(F)(F)F)cc3)nc2)c(=O)c1Br | 97% | 97% | 26% |
| CC(Nc1nc(Nc2ccc(F)cc2)nc(SCC(N)=O)n1)c1ccccc1 (configuration not stated) | 90% | 87% | 14% |
| COc1ccc(NC(=O)/C=C/c2ccccc2Cl)cc1OCCN1CCC(N(C)C)CC1 | 89% | 19% | 18% |
| O=C(/C=C/c1ccc(Cl)c(Cl)c1)NCCCCCN1CCC(c2c[nH]c3c(-c4ccccc4)cccc23)CC1 | 99% | 40% | 74% |
| Nc1cccc(-c2ccc3ccnc(N)c3c2)c1 | 91% | 66% | 30% |
| COc1ccc2ccc(F)c(CC(=O)N3CCOC(CNCc4cccc(-c5ccsc5)n4)C3)c2n1 (configuration not stated) | 92% | 1% | 1% |
| COc1cccc(-c2[nH]c3ccccc3c2CN2CCC(c3c(C)cccc3C)CC2)c1 | 99% | 24% | 32% |
| COc1ccc2nccc([C@@H](O)CN3CCC(NC(=O)C(=Cc4ccc(C#N)cc4)c4ccc(-c5ccccc5)cc4)CC3)c2c1 | 100% | 84% | 5% |
| S=C(NCCc1ccccc1)Nc1ccc2ncsc2c1 | 96% | 3% | 0% |
| O=C(c1ccc(Cl)cc1Cl)N1CCCC(C(F)(F)F)C1 (configuration not stated) | 95% | 47% | 6% |
| COc1cc(Nc2nccc(N3CCC(NC(=O)C(C)c4ccc(Cl)cc4)C3)n2)cc(OC)c1OC (configuration not stated) | 97% | 90% | 2% |
| CCc1ccc(C2CCN(CCCCNC(=O)c3ccc(NC(=O)c4ccc(Cl)cc4)cc3)CC2)c(OC)c1 | 100% | 80% | 26% |
| O=C(Nc1ccc2c(c1)CN(Cc1ccc(N3CCCC3)o1)CCC2)c1ccoc1.O=CO | 89% | 76% | 4% |
| O=C(N[C@@H](CC1CCCCC1)C(=O)NCCN1CCCCC1)c1ccc(O)c(-c2cccc(C(F)(F)F)c2)c1 | 99% | 97% | 0% |
| CC(C)c1ccc(CN2CCC(NC(=O)c3ccc(-c4cccc(Cl)c4)s3)CC2)cc1.O=C(O)C(F)(F)F | 82% | 6% | 50% |
| COc1ccc(C2NCCc3c2[nH]c2ccccc32)cc1CN1CCN(c2ccc(F)cc2)CC1.Cl (configuration not stated) | 97% | 56% | 37% |
